# PrP UTR inh – inhibition of PrP 5' UTR reporter expression | 0.35% of 340,000 active | cell-based PrP 5' UTR mRNA reporter, plate reader | inhibition, % (no concentration beside the values); in the data active means inhibition above about 52%; further: 0 = median of the neutral control wells
# SSB-PriA inh – inhibitors of Klebsiella pneumoniae PriA binding to SSB C-terminal tail, primary screen, biochemical, AlphaScreen | inhibition, % at 33 µM | PriA–SSB C-terminal tail interaction (Klebsiella pneumoniae) | AID 1272365, 2023 | 0.6% of 430,000 active | AlphaScreen SSBct-PriA binding, biotinylated peptide; in the data active means inhibition mostly above about 37%, no sharp cut-off; inactive means mostly below about 20%;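 further: plate controls were negative control peptide for no effect and reference peptide for full effect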
# BioA inh – M. tuberculosis BioA enzyme inhibitors, primary screen, biochemical, plate reader, single point, HTS | purified M. tuberculosis BioA enzyme | 7,8-diaminopelargonic acid synthase BioA (Mycobacterium tuberculosis) | inhibition, % at 9.99 µM | 0.096% of 360,000 active | AID 602481, 2012; in the data active means inhibition above about 40%; inconclusive means no clear call, values can overlap the other calls
# TcdB GH inh – TcdB glycohydrolase inhibitors, primary screen, biochemical, single point, plate reader | Toxin B (Clostridioides difficile), P18177 | TcdB glycohydrolase enzymatic assay | inhibition, % at 9.99 µM | 0.24% of 350,000 active | AID 652162, 2013; in the data active means inhibition above about 10%
# FadD28 binding – inhibitors of FadD28 bisubstrate probe binding, primary screen, biochemical, fluorescence polarization, single point; AID 588549, 2011; inhibition, % at 12.5 µM; 0.22% of 360,000 active; in the data active means inhibition above about 8.5%, passing the limit was not always enough; inconclusive means no clear call, values can overlap the other calls
# Mtb hypoxia inh – PubChem AID 1159583; M. tuberculosis hypoxia-regulated fluorescent reporter, fluorescence; fluorescence inhibition, % (concentration not given with the values); 0.1% of 300,000 active; in the data active means fluorescence inhibition mostly above about 23%, no sharp cut-off; inactive means mostly below about 17%
# PrP 5UTR single – prion 5' UTR mRNA inhibition, cherry-pick retest; shares compounds with PrP UTR inh; cell-based prion protein 5' UTR reporter, plate reader; inhibition, % at 2.5 µM; 48% of 1,100 active; AID 504592, 2011; in the data active means inhibition above about 54%; inconclusive means no clear call, values can overlap the other calls
# * = called active by the depositor; i = inactive; u = inconclusive; x = not tested or not shown. Only some compounds are listed: those with a hit (about 1% of all), similar ones and a draw of the others.
SMILES,PrP UTR inh,SSB-PriA inh,BioA inh,TcdB GH inh,FadD28 binding,Mtb hypoxia inh,PrP 5UTR single
CC(=Nc1ccccc1)C1=C(O)C(Cc2ccc(O)cc2)NC1=O (stereo unspecified),54*,-6,x,2,-1,x,89*
COc1cccc2c1C(=O)c1c(O)c3c(c(O)c1C2=O)CC(O)(C(C)=O)CC3OC1CC(N(C)C)C(O)C(C)O1 (stereo unspecified),88*,15,x,-24,60*,x,91*
CC1(C)C(=O)N(CCN2CCC(C(=O)c3ccc(F)cc3)CC2)c2ccccc21,53*,-7,1,2,0,1,-22
O=C(Nc1nc(-c2ccncc2)cs1)c1ccco1,-11,-13,-1,x,-3,x,x
CC(O)(CNC(=O)Cc1c(F)cccc1Cl)c1cc2ccccc2o1 (stereo unspecified),x,-3,x,x,x,x,x
Cc1ccc(S(=O)(=O)NCCC(=O)N2CC(C)OC(C)C2)cc1 (stereo unspecified),75*,4,-4,1,-2,8,12
C[C@H](CO)N1C[C@H](C)[C@H](CN(C)Cc2ccc(C(F)(F)F)cc2)Oc2ccc(NC(=O)Nc3ccc(F)cc3)cc2CC1=O,x,x,x,0,x,x,x
O=C(CN1C(=O)NC2(CCCC2)C1=O)Nc1nc(-c2ccc(F)cc2)cs1,-27,-1,-1,x,-3,2,x
CC[C@H](C)NC(=O)CCCCCn1c(=S)[nH]c2c([nH]c3ccc(OC)cc32)c1=O,66*,-11,x,1,1,x,-15
CCC1=C2CCC3C(=O)N(c4ccccc4)C(=O)C3C2[C@@]2(C)C(=NCC(=O)OC)OC(=O)N2C1=O (stereo partly specified),x,x,x,x,x,18,x
CC(=O)c1nn(-c2ccccc2)cc1C(=O)c1ccc(C)cc1,x,-4,-1,0,-2,0,x
CN(C(=O)CSc1nc(-c2ccccc2)cs1)C1CCS(=O)(=O)C1 (stereo unspecified),85*,-3,-1,1,1,3,-30
c1ccc2nc(N3CCCC3)c(N3CCCC3)nc2c1,-6,-20,0,x,-1,x,x
O=C1CC(C(=O)Nc2cc(Cl)ccc2Cl)n2ncnc2N1 (stereo unspecified),78*,5,x,1,0,x,-47
COC(=O)c1cc(C(=O)c2c(C)cc3ccccn23)cc([N+](=O)[O-])c1,-32,11,2,1,-3,3,x
C[C@]12CC[C@H]3[C@@H](CCC4=CC(=O)CC[C@@]43C)[C@@H]1CC[C@@H]2C(=O)CO,76*,-9,20,0,0,x,-16
NC1=C(Cl)C(=O)c2ccc(S(N)(=O)=O)cc2C1=O,96*,-3,3,0,1,x,96*
O=c1c2ccccc2oc2cc(C#CC3(O)CCCCC3)ccc12,70*,-7,-2,1,-5,-10,55*
CN(Cc1ccccc1)C(=O)c1ccc(NC(=O)Cc2ccc(NC(=O)C3CCCN(C(=O)C4CC4)C3)cc2)cc1 (stereo unspecified),86*,-1,-1,-1,-1,-10,-11
CC(=O)Nc1ccc(SCC(=O)c2cc(C)n(Cc3cccs3)c2C)cc1,61*,-7,0,x,0,8,36
COc1ccc(-c2cc3cc4c(cc3cn2)OCO4)cc1,-7,0,-2,-1,-1,12,x
COc1ccc(/C(C)=N/NC(=O)CNC(=O)/C=C\c2ccco2)cc1,-5,x,-1,1,-1,x,x
COc1ccc(C(=O)NC(=O)Nc2cc(C)ccn2)cc1,61*,-3,-2,0,0,9,64*
S=C(NCc1ccco1)Nc1cc(-c2ccccc2)[nH]n1,62*,8,4,-1,-15,-5,-4
CCCOc1ccccc1C1CC(=O)Nc2cc3c(cc21)OCCO3 (stereo unspecified),70*,8,-3,x,-1,x,80*
SMILES,PrP UTR inh,SSB-PriA inh,BioA inh,TcdB GH inh,FadD28 binding,Mtb hypoxia inh,PrP 5UTR single
CC(=O)CNc1ccc(S(=O)(=O)N/N=C/c2ccccc2)cc1,-8,x,x,0,-1,x,x
Cc1ccc(-n2cc(C(=O)N3CCC(Cc4ccccc4)CC3)nn2)cc1C,x,-1,x,x,x,x,x
O=C(C[C@H]1C=C[C@H](NC(=O)Nc2ccccc2F)[C@@H](CO)O1)NCc1ccccc1,x,x,x,-9,x,x,x
COc1cc([N+](=O)[O-])cc2cc(C(=O)Nc3ccc(S(=O)(=O)N4CCCCC4)cc3)c(=O)oc12,x,-16,x,x,x,x,x
COc1cc(SC)ccc1C(=O)Nc1ccc(Cl)cn1,60*,-3,-2,1,-3,11,55*
CC1=C(SCc2ccccc2)C(=O)c2ccccc2C1=O,-34,4,0,0,4,-16,x
O=C(Nc1cccc2ncccc12)c1cccnc1,74*,2,8,x,-2,11,1
CN(C)CCCN(C(=O)c1sc2ccccc2c1Cl)c1nc2c(F)cccc2s1,-7,13,0,x,-2,-1,x
COC(=O)CCn1nnc(-c2ccc(C(C)C)cc2)n1,73*,-43,x,x,-1,17,70*
Cc1nn(Cc2c(Cl)cccc2Cl)c(C)c1NC(=O)CCCn1nc(C)c([N+](=O)[O-])c1C,-8,-1,x,x,-2,9,x
CC1=Nc2cc(C(=O)NCc3ccco3)ccc2Sc2ccc(C)cc21,61*,20,-3,x,0,7,88*
Cc1ccc(OCC(=O)c2cc(C)n(-c3ccccc3)c2C)c([N+](=O)[O-])n1,60*,17,x,x,-4,3,58*
CCCCC(=O)NCCCS(=O)(=O)N1CCN(c2ccc(F)cc2)CC1,x,-11,x,x,x,x,x
O=C1CC(c2cccc([N+](=O)[O-])c2)c2c(ccc3ccccc23)N1 (stereo unspecified),-17,-6,-1,x,-1,x,x
O=C(NCCCN1CCOCC1)c1nn2c(C(F)(F)F)cc(-c3ccco3)nc2c1Cl,6,-6,-2,-1,0,2,x
Nc1ncnc2c(C3OC(CO)C(O)C3O)scc12 (stereo unspecified),58*,0,x,0,0,x,82*
CC(C)CCCCCCCCCCCCC(=O)NCC(=O)NC1C(C)OC(Nc2ncnc3nc[nH]c23)C(O)C1O (stereo unspecified),75*,-5,x,-1,-3,x,77*
CC(/C=C1\SC(=O)N(CCCC(=O)O)C1=O)=C\c1ccccc1,83*,-7,-6,x,1,-1,86*
CN1CCCCC1=NCCCn1cnc2c1c(=O)n(C)c(=O)n2C,-14,-18,-1,x,-1,0,x
CC1(C)CC[C@]2(C(=O)n3ccnc3)CC[C@]3(C)[C@H](C(=O)C=C4[C@@]5(C)C=C(C#N)C(=O)C(C)(C)[C@@H]5CC[C@]43C)[C@@H]2C1,94*,4,x,-1,0,x,97*
